Source: PubChem (National Center for Advancing Translational Sciences (NCATS))
Compounds with a hit are over-represented: about 7.1% of the library has one in this group of screens.
MCF10A rerep: DNA re-replication induction in MCF 10a cells. MCF 10A DNA re-replication, Hoechst nuclear intensity, 48 h. Potency, µM (titrated, usually from 46.1 µM), inactives show at the top dose activity, positive = re-replication, most hits filed as activators. 350,000 tested, 2.9% active; also: % of control where 0% means no effect; nearly all actives have a fitted effect of over 50% in size
ELG1 genotoxic: inducers of genotoxicity in HEK293T ELG1-luciferase cells; HEK293T ELG1-luciferase reporter, luminescence, 16 h; Potency, µM (titrated, usually from 46 µM), inactives show at the top dose activity change, positive = activation, usual class: activators; 330,000 tested, 1.3% active; AID 504466; also: % of control where 0% means no effect; nearly all actives have a fitted effect of over 60% in size
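HEK293T cells expressing luciferase-tagged ELG1 were treated with compound or DMSO for 16 hr at 37°C. Luciferase activity was then read after 30 min with ONE-Glo at room temperature; rising signal flags genetic stress.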
ELG1 repair inh: blocks ELG1-dependent DNA repair in HEK293T cells | HEK293T ELG1-luciferase reporter, luminescence, 16 h; DNA damage induced by 5-fluorouridine | Potency, µM (highest dose often 46.1 µM), inactives show top-dose activity change, negative = inhibition, actives largely listed as inhibitors | 330,000 tested, 2.3% active | AID 504467; also: % is scaled to controls: 0 for no effect and ±100 for the full control effect; nearly all actives have a fitted effect of over 55% in size
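Reporter activity after DNA damage by 5-fluorouridine is monitored. Compound-treated cells incubate 16 hr at 37 °C, then ONE-Glo is added for 30 min before luminescence reading.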
SW480 rerep: inducers of DNA re-replication in SW480 colon cancer cells | SW480 DNA re-replication, Hoechst DNA content imaging, 48 h | Potency, µM (top dose mostly 46.1 µM), for the others: at the top dose re-replication activation, usual class: activators | 340,000 tested, 1.8% active | AID 624297; also: % of control where 0% means no effect; nearly all actives have a fitted effect of over 55% in size
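DNA re-replication was detected as more nuclei of elevated Hoechst intensity after 48 hr exposure to compound (23 nL pinned per well of 250 cells).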
A-T KAP1 phos: candidate therapy for ataxia-telangiectasia | Potency, µM (series often up to 57.5 µM), for inactives: top-dose activation, most hits filed as activators | F2112 A-T fibroblasts, KAP-1 phosphorylation AlphaLISA; neocarzinostatin DNA damage 30 min before lysis | 320,000 tested, 0.19% active; also: % of control where 0% means no effect; nearly all actives have a fitted effect of over 45% in size
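hTERT-immortalized A-T patient fibroblasts (F2112), 500 cells/well in OPTI-MEM, 1% FBS, got compounds for 60 min, then NCS for 30 min at 37C. Lysates were then assayed for phospho-KAP-1 by AlphaLISA (anti-pKAP1 donor, anti-KAP1 acceptor beads), 6 hr at 25C.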
p53 reactivator: mutant p53 re-activation in reporter cells. H1299 p53-A138V BP100-luciferase reporter, luminescence, 24 h. Potency, µM (highest dose often 92.2 µM), for inactives: at the top dose activity change, positive = activation, most hits filed as activators. 320,000 tested, 0.063% active. AID 504706; also: % of control where 0% means no effect; nearly all actives have a fitted effect of over 45% in size
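p53-null H1299 cells stably carrying temperature-sensitive p53-A138V and a BP100-luciferase reporter were pinned with compounds (4-point, 1:5 series) and held 24 hrs at 37 deg C. Luminescence was read 10 min after detection reagent.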
* marks the source's active call; other numbers are inactive results; ? = inconclusive; . = not tested or not shown; [ ] = another dose, or the depositor's remark. Calls follow the shape of the dose curve; as a rule, active = well fitted curve in the direction sought with a large enough effect; inconclusive = small, poorly fitted or top-dose-only effect, or another doubt; inactive = no such curve, though single readings can be large; an effect the other way counts as inactive or inconclusive. Potency is read from the fitted curve at half-maximal effect.

SMILES	MCF10A rerep	ELG1 genotoxic	ELG1 repair inh	SW480 rerep	A-T KAP1 phos	p53 reactivator
CC1(C)Cc2c(sc3c2c(=N)n(Cc2ccco2)c(=O)n3CC(=O)Nc2ccc(Cl)cc2)CO1	17.6%	-3.5%	20.6µM*	-1.6%	1.2%	-7.2%
CCOC(=O)c1cnc2c(C)cc(Cl)cc2c1NCCCN1CCOCC1	23.1µM*	0.3%	-18.4%	-0.1%	-2.2%	.
COC(=O)Nc1ccc(S(=O)(=O)N2CCCC(C(=O)NCC3CCCO3)C2)cc1 (stereo unspecified)	0.3%	1.5%	0.3%	4.0%	0.4%	-3.4%
Cc1ccc(-c2cc(C(F)F)n3ncc(C(=O)N4CCN(c5ccccn5)CC4)c3n2)cc1	26.1%	-29.9%	3.66µM*	2.7%	-12.1%	-5.3%
CC(NCc1ccc(S(N)(=O)=O)cc1)C(=O)Nc1cc([N+](=O)[O-])ccc1Cl (stereo unspecified)	10.4%	-0.8%	-0.5%	-1.8%	0.6%	4.7%
CCc1ccc(NC(=O)Nc2ccsc2C(=O)OC)cc1	7.5%	2.06µM*	?	-1.5%	7.7%	?
O=C(N/N=C/c1cn(-c2cccs2)nc1-c1ccccc1)c1ccccc1O	14.6µM*	-1.9%	?	?	.	?
NS(=O)(=O)c1ccc(N2N=C(c3ccccc3)CC2c2cccc(Br)c2)cc1 (stereo unspecified)	5.17µM*	-1.8%	?	23.1µM*	28.6%	-7.3%
Cn1nnnc1SCC(=O)N(C1CCCCC1)C1CCS(=O)(=O)C1 (stereo unspecified)	17.1%	-0.2%	7.6%	0.6%	-5.4%	5.6%
COc1ccc(-c2cc(CC3(C(=O)O)CCN(C(=O)OC(C)(C)C)CC3)on2)c(OC)c1	0.8%	2.6%	21.2%	25.4%	-1.8%	.
O=C1NC(Cc2c[nH]c3ccccc23)C(=O)N1CCOc1ccc(F)cc1 (stereo unspecified)	5.5%	-2.8%	1.9%	-2.8%	.	14.0%
N#C/C(=C\c1cc([N+](=O)[O-])ccc1Cl)C(N)=O	20.6µM*	-5.4%	-5.1%	8.2µM*	-4.0%	-2.0%
CC1=CC(C)(C)N2C(=O)C(=O)c3cc(OC(=O)c4ccco4)cc1c32	?	-0.4%	0.0%	1.3µM*	-2.0%	3.7%
COc1ccc(NC(=O)c2cccc3c2C(=O)c2ccc(-c4cnc(OC)nc4)cc2S3(=O)=O)cc1	13.5%	0.6%	5.1%	-7.7%	1.0%	-0.2%
CC1=CC(C)(C)Nc2ccc(OC(=O)C(C)N3C(=O)c4ccccc4C3=O)cc21 (stereo unspecified)	?	16.6%	-20.8%	3.66µM*	2.4%	-21.1%
CC(C)(C)OC(=O)N/N=C\c1ccc([N+](=O)[O-])s1	-26.4%	5.2%	?	?	-8.2%	?
CN(C)c1ccc(N/C=C/C(=O)c2ccco2)cc1	28.5%	?	?	?	-9.4%	?
Cc1ccc(C(=O)NCC#N)cc1	-7.2%	0.1%	-1.4%	-6.6%	3.5%	-4.0%
c1ccc(-c2nc(NCC3CCCO3)c3ccccc3n2)nc1 (stereo unspecified)	?	-13.5%	18.4µM*	?	0.6%	-2.5%
CC(=O)Nc1ccc(N/C=C/C(=O)c2ccco2)cc1	-1.6%	4.61µM*	?	-4.0%	.	?
CCc1nc(SCC(=O)O)c(C#N)cc1C	-0.9%	2.4%	5.0%	-22.1%	2.5%	2.3%
O=C(COc1ccc2ccccc2c1Br)NC(=S)Nc1cccc(CO)c1	?	20.6µM*	?	2.91µM*	1.3%	7.4%
COc1cc2c(cc1OC)C1O[C@](c3ccsc3)(C2)OC2=C1C(=O)OC1(CCCCC1)C2	.	.	.	.	-3.9%[11.5 µM]	.
Cc1ccc(CN2C(=O)N/C(=C\c3ccc(N4CCOCC4)cc3)C2=O)cc1	15.5%	13.9%	?	14.6µM*	-0.1%	-3.3%
CC(C)CC(=O)Nc1ccc(-c2cn3ccsc3n2)cc1	7.7%	1.16µM*	?	0.6%	-0.9%	?
SMILES	MCF10A rerep	ELG1 genotoxic	ELG1 repair inh	SW480 rerep	A-T KAP1 phos	p53 reactivator
NC1=NC(c2ccccc2)CC(=O)N1 (stereo unspecified)	-5.5%	.	.	-3.2%	.	.
N#Cc1ccc(C(=O)Nc2ccn(-c3ccccc3)n2)cc1	12.8%	-7.5%	23.1µM*	-9.8%	1.6%	3.5%
COc1ccc2oc(C(=O)Nc3nccs3)c(C)c2c1	16.5%	0.517µM*	?	-63.1%	-1.5%	17.8%
O=[N+]([O-])c1cc(Cl)cc(/C=N\Nc2ccccn2)c1O	?	-6.3%	?	3.66µM*	2.9%	5.8%
CCCCC1(C)NC(=O)N(CC(=O)Nc2cc(S(=O)(=O)N3CCOCC3)ccc2Cl)C1=O (stereo unspecified)	-0.7%	-0.1%	5.7%	-5.7%	-5.6%	-1.0%
O=C(COc1ccccc1Cl)NC(=S)Nc1cccc(NC(=O)c2ccccc2Cl)c1	-2.3%	0.2%	2.4%	-1.1%	7.4%	2.5%
CCN(CC(=O)Nc1ccc(NC(C)=O)cc1)C(=O)c1cn(-c2ccccc2)nc1-c1cccs1	?	-7.3%	?	1.1%	-5.3%	2.5%
COc1ccc(C2OC3=C(Nc4cc(C)c(C)cc4N3)C2=O)cc1 (stereo unspecified)	-1.0%	?	?	-6.7%	4.5%	?
COc1cc(C2CC(c3ccccc3)=NN2c2ccccc2)ccc1OCC(=O)O (stereo unspecified)	4.11µM*	7.1%	6.7%	16.4µM*	?	6.9%
CCOC(=O)C1CCN(Cc2cc(Cl)c3ccccc3c2O)CC1	18.4µM*	-7.2%	-20.9%	?	?	-3.9%
O=C(O)c1cccc(-c2noc(-c3ccccc3F)n2)c1	2.3%	.	.	-5.9%	.	.
COc1ccc(C(=O)NCCS(=O)(=O)N2CCN(C(=O)c3ccco3)CC2)cc1	1.3%	1.0%	1.0%	4.11µM*	9.4%	5.0%
CCN(CC)CCN1c2ccccc2Sc2ccc3ccccc3c21	?	-2.6%	-0.7%	18.4µM*	7.9%	-4.3%
O=C(O)c1ccc(NC2=C/C(=N/S(=O)(=O)c3ccccc3)c3ccccc3C2=O)cc1	?	-16.3%	4.61µM*	3.26µM*	2.6%	-9.4%
COc1cccc(/C=C/c2ccccn2)c1O	6.8%	7.3µM*	?	-8.4%	1.3%	?
